In PubChem BioAssay (NCI):
This is part of a sample that, as a whole, favours compounds with a hit. Of some 79,000 tested, about 15% had one in any assay. Values without a mark were called inactive. Calls of active or inactive are those of the source. Rule as the data show it: active = growth inhibition above about 70%; inactive = the rest.

Columns and labels:
[1] = NCI Yeast Anticancer Drug Screen. Data for the rad50 strain (AID 155);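 also: 0% = growth of vehicle-only cultures of the same strain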; conditions: S. cerevisiae rad50 strain growth inhibition, active compounds read high
Outline: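 Cells are treated with compound, grown, and their growth is then scored against vehicle-only cultures of the same repair-deficient yeast strain.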

[2] = NCI Yeast Anticancer Drug Screen. Data for the mec2-1 strain (AID 157); conditions: S. cerevisiae mec2-1 strain, active compounds read high
Outline: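 Strain: mec2-1 (DNA repair/cell cycle alteration). Compound exposure, then growth measured; inhibition expressed relative to vehicle.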

[3] = NCI Yeast Anticancer Drug Screen. Data for the sgs1 mgt1 strain (AID 161);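 also: 0% = growth of cultures given vehicle only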; conditions: S. cerevisiae sgs1 mgt1 strain, active compounds read high
Outline: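 Mutant yeast exposed to compound; growth scored against vehicle-only wells.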

[4] = NCI Yeast Anticancer Drug Screen. Data for the cln2 rad14 strain (AID 165);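 also: 0% = growth equal to vehicle treated cultures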; conditions: S. cerevisiae cln2 rad14 strain, active compounds read high
Outline: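 Compounds are applied to the cln2 rad14 yeast strain, and growth is then compared with that of vehicle-treated cultures to give inhibition.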

[5] = NCI Yeast Anticancer Drug Screen. Data for the bub3 strain (AID 167); conditions: S. cerevisiae bub3 mutant strain, active compounds read high
Outline: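 Part of a panel of yeast mutants defective in DNA damage repair or cell cycle regulation. Each strain is grown with compound, and inhibition is calculated relative to solvent-treated cultures.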

[6] = NCI Yeast Anticancer Drug Screen. Data for the mlh1 rad18 strain (AID 175); conditions: S. cerevisiae mlh1 rad18 strain growth inhibition, active compounds read high
Outline: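 Read-out is yeast growth inhibition, calculated against vehicle-only controls. The compound was applied to a strain engineered with DNA damage repair alterations.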

[7] = at 5.0 µM (retest, dose inferred, filed as 0.5)
[8] = at 50.0 µM (retest, dose inferred, filed as 5.0)

| Compound | growth inhibition [1, 7] | growth inhibition [1, 8] | growth inhibition ([1]; at 50.0 µM) | growth inhibition [2, 7] | growth inhibition [2, 8] | growth inhibition ([2]; at 50.0 µM) | growth inhibition [3, 7] | growth inhibition [3, 8] | growth inhibition ([3]; at 50.0 µM) | growth inhibition [4, 7] | growth inhibition [4, 8] | growth inhibition ([4]; at 50.0 µM) | growth inhibition [5, 7] | growth inhibition [5, 8] | growth inhibition ([5]; at 50.0 µM) | growth inhibition [6, 7] | growth inhibition [6, 8] | growth inhibition ([6]; at 50.0 µM) |
| --- | --- | --- | --- | --- | --- | --- | --- | --- | --- | --- | --- | --- | --- | --- | --- | --- | --- | --- |
| CCCN1CCN(c2ccc([N+](=O)[O-])c3no[n+]([O-])c23)CC1 | 97% (active) | 99% (active) | 89% (active) | 97% (active) | 99% (active) | 93.3% (active) | 92% (active) | 99% (active) | 89.5% (active) | 52% | 99% (active) | 80.3% (active) | 58% | 98% (active) | 90.2% (active) | 97% (active) | 99% (active) | 88.6% (active) |
| C=C(C)C(CC=C(C)C)Cc1c(O)cc(OC)c2c1OC(c1ccc(O)cc1O)C(O)C2=O (configuration not stated) | 29% | 22% | 34.1% | 27% | 28% | 23.4% | -23% | 42% | 55.2% | 19% | 32% | 43.9% | -5% | 38% | 57% | 24% | 23% | 85.3% (active) |
| COc1ccc(/C=N/NS(=O)(=O)c2ccccc2)cc1 | 0% | -2% | 99.1% (active) | -2% | 4% | 99.3% (active) | 0% | 3% | 99% (active) | -10% | -7% | 98% (active) | 2% | 11% | 99.2% (active) | -2% | 7% | 99% (active) |
| CC1=CC(C)(C)Nc2cc(N)ccc21 | -166% | -193% | 50.5% | -49% | -65% | 20.6% | -64% | -72% | 43.8% | -54% | -82% | -35.5% | -74% | -85% | 39.3% | -148% | -136% | 54.5% |
| O=C1OC(c2ccccc2)(c2ccccc2)CC1CN1CCOCC1 (configuration not stated) | -16% | 73% (active) | 87.8% (active) | -4% | 87% (active) | 82.6% (active) | -1% | 84% (active) | 90% (active) | -9% | 72% (active) | 66% | 1% | 93% (active) | 87% (active) | 2% | 88% (active) | 79.7% (active) |
| Cc1cc(Cl)cc2c1NC(=O)C2(O)C(C)C(=O)c1ccc(Cl)cc1 (configuration not stated) | -2% | 63% | 99.4% (active) | -1% | 71% (active) | 98.5% (active) | 11% | 77% (active) | 99.5% (active) | -1% | 99% (active) | 99.1% (active) | -4% | 99% (active) | 99.5% (active) | -5% | 77% (active) | 98.8% (active) |
| OCCSCc1cc(Cl)cc(Cl)c1O | 7% | 76% (active) | 56% | -12% | 60% | 48.2% | -6% | 90% (active) | 78.7% (active) | -10% | 44% | 44.4% | -6% | 77% (active) | 78% (active) | 0% | 91% (active) | 78.8% (active) |
| COc1cc(OC)c(C/C=C/c2ccccc2)cc1O | 27% | 73% (active) | 10.2% | 21% | 71% (active) | -15.6% | 20% | 75% (active) | 16.3% | 16% | 49% | 19.6% | 29% | 86% (active) | -27.8% | 30% | 93% (active) | 89.3% (active) |
| COCCn1cc(F)c(=O)[nH]c1=O | 15% | 16% | -8.7% | 0% | 2% | -2.25% | 3% | 47% | 33.2% | 6% | 8% | 46.3% | 8% | 5% | -20.6% | 9% | 20% | -5.45% |
| O=C(CSCc1c(F)cccc1Cl)Nc1ccc(F)c(Cl)c1 | 51% | 39% | 88.3% (active) | 34% | 38% | 91.3% (active) | 36% | 50% | 91.7% (active) | 33% | 44% | 90.1% (active) | 45% | 76% (active) | 91.5% (active) | 49% | 53% | 63.2% |
| CN(NS(=O)(=O)c1cccc([N+](=O)[O-])c1)c1ccccc1 | -2% | 19% | 98.7% (active) | 9% | 6% | 98.2% (active) | -2% | 6% | 96.5% (active) | 5% | 16% | 95.5% (active) | 0% | 39% | 98.8% (active) | -10% | 41% | 98.8% (active) |
| Nc1nc(Cl)cc(Nc2ccc(Cl)c(Cl)c2)n1 | -1% | 91% (active) | 72.8% (active) | -2% | 73% (active) | 70.3% (active) | -4% | 77% (active) | 95.8% (active) | 16% | 58% | 51.7% | 3% | 92% (active) | 93.2% (active) | -3% | 79% (active) | 89.8% (active) |
| O=C(CC1C(=O)c2ccccc2C1=C1C(=O)c2ccccc2C1=O)c1ccccc1 (configuration not stated) | -8% | 71% (active) | 81.8% (active) | 22% | 92% (active) | 89.8% (active) | 9% | 84% (active) | 89.3% (active) | 19% | 69% | 68% | 11% | 94% (active) | 79.2% (active) | -3% | 95% (active) | 74% (active) |
| O=C(CS)Nc1ccccc1 | 13% | 89% (active) | 65.4% | 18% | 91% (active) | 57.2% | 14% | 93% (active) | 61.1% | 9% | 87% (active) | 47.5% | 3% | 84% (active) | 56.2% | 16% | 95% (active) | 84.1% (active) |
| O=C1c2cc(Br)ccc2NC1(c1c[nH]c2ccccc12)c1c[nH]c2ccccc12 | 98% (active) | 95% (active) | 91.8% (active) | 58% | 90% (active) | 94.8% (active) | 99% (active) | 96% (active) | 94.6% (active) | 98% (active) | 94% (active) | 93.2% (active) | 95% (active) | 95% (active) | 93.8% (active) | 99% (active) | 95% (active) | 92.8% (active) |
| Cc1c2cnccc2c(C)c2c1c1ccccc1n2Cc1ccccc1 | 3% | 98% (active) | 89% (active) | -2% | 75% (active) | 25.5% | -2% | 94% (active) | 48.8% | -1% | 91% (active) | 28.4% | -3% | 93% (active) | 59.5% | -8% | 97% (active) | 62.7% |
| C/C(=N\NS(=O)(=O)c1ccc(C)cc1)c1cc2ccccc2n1C | 0% | 85% (active) | 74.9% (active) | -24% | 65% | 44.2% | -17% | 82% (active) | 63.2% | -5% | 92% (active) | 78.5% (active) | 31% | 93% (active) | 60.7% | 3% | 86% (active) | 65.2% |
| C=CCCCCCCCCC(=O)CCCCCCCCC=C | 0% | 2% | 7.6% | -2% | 3% | 9.2% | -2% | 0% | -3.35% | 6% | 3% | 58.8% | -1% | 4% | 14% | -4% | 1% | 5.75% |
| Cc1ncn(-c2ccccc2O)c1C | -3% | 7% | -10.3% | -8% | -20% | 8.05% | -7% | -14% | -28.7% | -2% | -8% | 31.7% | -3% | -27% | -5.75% | -9% | 9% | -28.3% |
